For orientation: AC50 means the concentration at which the activity in the assay is half-maximal.

Molecules are shown by their SMILES. Active and inactive are the calls of the source. Rule for the calls: active = hit-call score of the fitted dose curve at least 0.9, where 1 is the maximum; inactive = score below 0.9.

Test [1] can be described thus: ATG_CRE_CIS: Attagene CIS-FACTORIAL HepG2 Assay for human cAMP Responsive Element (CRE) binding protein 3 (AID 2282926). The note with it: HepG2 CRE cis-reporter, Attagene multiplexed mRNA; actives raise or lower the signal. A digest of the protocol:
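Multiplexed transcription-unit reporters transfected into HepG2; 24 h dosing; RT-PCR/capillary electrophoresis fluorescence read-out; bidirectional fit vs DMSO.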

Test [2] concerns the target CCAAT/enhancer-binding protein beta (Homo sapiens) (UniProt P17676). The test can be described thus: ATG_C_EBP_CIS: Attagene CIS-FACTORIAL HepG2 Assay for human CCAAT/Enhancer Binding Protein (C/EBP) beta (AID 2282927). The note with it: HepG2 Attagene cis-factorial transcription factor reporter; actives raise or lower the signal. Put shortly: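 Transiently transfected HepG2 (MRTU library, endogenous TF-driven promoters); 24 h dosing; total RNA → oligo(dT) RT → PCR → 6-FAM primer extension → HpaI digest → CE; fit bidirectionally vs DMSO.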

The nature of test [3]: ATG_CMV_CIS: Attagene CIS-FACTORIAL HepG2 Assay for human CMV (Internal Marker) (AID 2282928).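 Note: endpoint acts as a background internal control marker rather than a target.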 The settings on record: HepG2 CMV promoter reporter, transcription factor profiling; actives raise or lower the signal. Put shortly: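 Cell system: HepG2, transiently transfected multiple reporter units under cis promoters. Exposure: 24 h. Detection: RT-PCR, FAM labeling, HpaI digestion, capillary electrophoresis. Analysis: bidirectional, DMSO baseline.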

Test [4] can be described thus: ATG_DR4_LXR_CIS: Attagene CIS-FACTORIAL HepG2 Assay for human Liver X Receptor (LXR), DR4 submotif (AID 2282929). The note with it: HepG2 Attagene DR4 cis-reporter, mRNA transcription; actives raise or lower the signal. A digest of the protocol:
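Endogenous factor activity at a DR4 cis-element is read as reporter mRNA in transiently transfected HepG2 cells. Exposure lasts 24 h; transcripts are amplified, fluorescently labelled and sized by capillary electrophoresis, with DMSO as baseline.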

The target in test [5] is Aryl hydrocarbon receptor (Homo sapiens) (UniProt P35869). The test can be described thus: ATG_Ahr_CIS: Attagene CIS-FACTORIAL HepG2 Assay for human Aryl Hydrocarbon Receptor (Ahr) (AID 2282930). The settings on record: HepG2 AhR cis-factorial reporter transcription; actives raise or lower the signal. Put shortly: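 Read-out: reporter mRNA quantified by RT-PCR with fluorescent primer extension and capillary electrophoresis. Human HepG2 liver cells carried transfected cis-promoter reporter units and were exposed to chemical for 24 h; gain or loss fitted relative to DMSO.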
Aryl hydrocarbon receptor (Homo sapiens), sequence (P35869 whole entry, looked up): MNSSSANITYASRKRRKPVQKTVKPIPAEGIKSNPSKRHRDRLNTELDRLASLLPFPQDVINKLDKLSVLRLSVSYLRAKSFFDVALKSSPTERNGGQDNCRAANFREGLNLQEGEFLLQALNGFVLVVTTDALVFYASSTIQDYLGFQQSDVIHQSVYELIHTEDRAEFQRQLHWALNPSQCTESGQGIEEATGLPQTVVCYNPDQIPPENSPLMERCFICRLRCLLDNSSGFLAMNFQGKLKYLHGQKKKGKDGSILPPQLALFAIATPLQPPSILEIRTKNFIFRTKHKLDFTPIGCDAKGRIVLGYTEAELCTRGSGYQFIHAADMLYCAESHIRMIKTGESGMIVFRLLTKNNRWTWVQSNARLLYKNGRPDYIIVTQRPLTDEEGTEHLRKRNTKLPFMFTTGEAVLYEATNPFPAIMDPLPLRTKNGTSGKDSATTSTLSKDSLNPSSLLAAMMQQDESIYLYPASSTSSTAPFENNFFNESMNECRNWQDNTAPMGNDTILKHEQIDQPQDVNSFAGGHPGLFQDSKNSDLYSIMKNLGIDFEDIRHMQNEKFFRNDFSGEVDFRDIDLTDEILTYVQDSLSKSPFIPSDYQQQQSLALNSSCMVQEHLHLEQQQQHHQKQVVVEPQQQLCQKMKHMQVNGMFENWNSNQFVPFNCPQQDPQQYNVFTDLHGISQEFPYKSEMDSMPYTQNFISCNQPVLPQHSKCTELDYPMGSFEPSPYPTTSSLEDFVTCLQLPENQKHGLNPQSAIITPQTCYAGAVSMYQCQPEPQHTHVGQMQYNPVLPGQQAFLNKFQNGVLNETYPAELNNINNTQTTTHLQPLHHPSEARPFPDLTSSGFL

Test [6] is described as follows: ATG_AP_1_CIS: Attagene CIS-FACTORIAL HepG2 Assay for human Activator Protein 1 (AP-1) (AID 2282931). The note with it: HepG2 Attagene cis-factorial AP-1 reporter mRNA; actives raise or lower the signal. Put shortly:
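Fluorescence of labelled PCR fragments separated by capillary electrophoresis gives reporter mRNA levels. HepG2 with transfected cis-regulated reporter units, 24 h exposure; DMSO serves as baseline for bidirectional curve fits.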

A short description of test [7]: ATG_AP_2_CIS: Attagene CIS-FACTORIAL HepG2 Assay for human Activator Protein 2 (AP-2) (AID 2282932). The settings on record: HepG2 AP-2 cis-reporter, Attagene transcription factor profiling; actives raise or lower the signal. A digest of the protocol:
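Multiplexed mRNA reporter assay in HepG2: cis-regulated units report endogenous factor activity after 24 h treatment. Fluorescence from capillary electrophoresis of RT-PCR products gives the signal, with DMSO as baseline.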

Test [8] is described as follows: ATG_BRE_CIS: Attagene CIS-FACTORIAL HepG2 Assay for human Bone Morphogenetic Protein (BMP) Response Element (BRE) (AID 2282933). The note with it: HepG2 BMP response element reporter, Attagene transcription factor profiling; actives raise or lower the signal. Put shortly:
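Endogenous transcription factor activity read in transiently transfected HepG2 cells after 24 h chemical exposure. Bidirectional curve fitting against DMSO; readout is reporter transcript level by RT-PCR with capillary electrophoresis of labelled products.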

Test [9] deals with Retinoic acid receptor alpha (Homo sapiens) (UniProt P10276). Nature of the test: ATG_DR5_RAR_CIS: Attagene CIS-FACTORIAL HepG2 Assay for human Retinoic Acid Receptor Alpha (RARE), DR5 submotif (AID 2282934).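 For AC50: reporter responds to endogenous RAR alpha beta and gamma in HepG2 not RARA alone.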 The settings on record: HepG2 Attagene cis-factorial RARE DR5 reporter, mRNA; actives raise or lower the signal. A digest of the protocol:
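Read-out: DR5-driven reporter transcript measured by RT-PCR, 6-FAM primer extension, HpaI digest and capillary electrophoresis. Human HepG2 liver cells carry transiently transfected cis-element reporter constructs; dosing lasts 24 h. Gain or loss of signal fitted against DMSO baseline.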

In test [10] the target is Transcription factor E2F1 (Homo sapiens) (UniProt Q01094). The test can be described thus: ATG_E2F_CIS: Attagene CIS-FACTORIAL HepG2 Assay for human E2F Transcription Factor 1 (AID 2282935). The settings on record: HepG2 Attagene cis-reporter, E2F reporter RNA transcripts; actives raise or lower the signal. A digest of the protocol:
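Measures reporter transcript levels via RT-PCR with capillary electrophoresis detection in HepG2 cells harboring cis-regulated reporter units; 24 h post-dose; bidirectional curve fitting with DMSO as baseline.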

A short description of test [11]: ATG_E_Box_CIS: Attagene CIS-FACTORIAL HepG2 Assay for human Enhancer Box (E-box) (AID 2282936). The note with it: HepG2 E-box cis-reporter transcription, actives raise or lower the signal. A digest of the protocol:
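First, HepG2 cells receive multiple cis-regulated reporter constructs by transient transfection. Next, chemicals are applied for 24 h. Finally, reporter mRNA is quantified via RT-PCR and capillary electrophoresis, with DMSO as baseline.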

Test [12] is described as follows: ATG_M_61_CIS: Attagene CIS-FACTORIAL HepG2 Assay for M61 Transcription Factor (Internal Marker) (AID 2282937). The note with it: HepG2 Attagene CIS-FACTORIAL M61 internal marker reporter; actives raise or lower the signal. A digest of the protocol: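 This endpoint serves as an internal background control within a multiplexed HepG2 cis-reporter panel. Cells are exposed for 24 h; reporter mRNA is amplified, fluorescently labelled and sized by capillary electrophoresis, with DMSO as negative control.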

Test [13] is described as follows: ATG_EGR_CIS: Attagene CIS-FACTORIAL HepG2 Assay for human Early Growth Response 1 (EGR1) (AID 2282938). The note with it: HepG2 Attagene CIS-FACTORIAL EGR reporter mRNA; actives raise or lower the signal. Put shortly:
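HepG2, transient MRTU transfection (cis promoters), 24 h compound. RNA → RT (oligo-dT) → PCR → 6-FAM labelling → HpaI cut → CE fluorescence. Bidirectional fit, DMSO baseline.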

Test [14] in a line: ATG_M_19_CIS: Attagene CIS-FACTORIAL HepG2 Assay for M19 Transcription Factor (Internal Marker) (AID 2282939). The note with it: HepG2 Attagene CIS-FACTORIAL M19 internal marker reporter; actives raise or lower the signal. Put shortly: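 Internal marker readout, fitted in both directions against DMSO, from HepG2 cells carrying transfected cis-element reporter constructs; RT-PCR and capillary electrophoresis of reporter mRNA after 24 h exposure.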

Test [15] can be described thus: ATG_ERE_CIS: Attagene CIS-FACTORIAL HepG2 Assay for Estrogen Response Element (ERE) (AID 2282940). The settings on record: HepG2 ERE cis-reporter, Attagene RNA transcript; actives raise or lower the signal. Put shortly:
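After 24 h compound treatment, RNA from transfected HepG2 cells was reverse-transcribed, reporter cDNA PCR-amplified, FAM-labelled, HpaI-cut and resolved by capillary electrophoresis. ERE-driven cis reporter transcripts reflect endogenous factors; gain or loss scored against DMSO.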

Test [16] in a line: ATG_Ets_CIS: Attagene CIS-FACTORIAL HepG2 Assay for human Erythroblast Transformation Specific (ETS) (AID 2282941). The note with it: HepG2 ETS cis-reporter transcription, actives raise or lower the signal. A digest of the protocol:
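After transient cis-reporter transfection, HepG2 cells receive test chemical for 24 h. Reporter mRNA levels, measured by RT-PCR and capillary electrophoresis fluorescence, are analysed bidirectionally relative to the DMSO baseline.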

Test [17] deals with Hepatocyte nuclear factor 3-beta (Homo sapiens) (UniProt Q9Y261). The test can be described thus: ATG_FoxA2_CIS: Attagene CIS-FACTORIAL HepG2 Assay for human Forkhead box A2 (FOXA2) (AID 2282942). The settings on record: HepG2 cis-reporter transcription factor activity, 24 h; actives raise or lower the signal. A digest of the protocol: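 Cells: HepG2, transient multiplex reporter transfection. Exposure 24 h. Detection: reporter-specific RT-PCR, fluorescent labelling, restriction digest, capillary electrophoresis. Analysis: bidirectional curve fit, DMSO as negative control.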
Hepatocyte nuclear factor 3-beta (Homo sapiens), sequence (Q9Y261 whole entry, looked up): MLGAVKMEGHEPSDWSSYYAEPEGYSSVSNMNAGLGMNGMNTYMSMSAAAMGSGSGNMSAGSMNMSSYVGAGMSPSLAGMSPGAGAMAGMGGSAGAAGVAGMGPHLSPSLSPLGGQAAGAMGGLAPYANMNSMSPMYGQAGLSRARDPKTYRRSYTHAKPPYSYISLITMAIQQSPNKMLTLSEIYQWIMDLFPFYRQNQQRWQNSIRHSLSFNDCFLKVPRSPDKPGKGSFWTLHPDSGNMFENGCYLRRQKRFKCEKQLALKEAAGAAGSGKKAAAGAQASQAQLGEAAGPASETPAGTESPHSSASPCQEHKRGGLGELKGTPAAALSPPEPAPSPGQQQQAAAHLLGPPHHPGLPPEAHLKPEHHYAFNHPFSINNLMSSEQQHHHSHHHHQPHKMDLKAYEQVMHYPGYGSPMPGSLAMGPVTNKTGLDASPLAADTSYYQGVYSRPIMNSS

Test [18] in a line: ATG_FoxO_CIS: Attagene CIS-FACTORIAL HepG2 Assay for human Forkhead box O (FoxO) (AID 2282943). The settings on record: HepG2 Attagene cis-reporter, FoxO element, mRNA; actives raise or lower the signal. A digest of the protocol:
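Read-out: fluorescence of 6-FAM-labelled reporter cDNA fragments resolved by capillary electrophoresis. Transiently transfected HepG2 cells were dosed for 24 h; activity fitted in both directions relative to DMSO controls.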

The nature of test [19]: ATG_GATA_CIS: Attagene CIS-FACTORIAL HepG2 Assay for human GATA Binding Protein (AID 2282944). The note with it: HepG2 GATA cis-element reporter, Attagene multiplex mRNA; actives raise or lower the signal. Put shortly: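 Reporter transcripts from a GATA cis-regulated unit, among multiplexed reporters in transfected HepG2 cells, were measured by RT-PCR with capillary electrophoresis after 24 h dosing. Induction or loss scored relative to DMSO.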

A short description of test [20]: ATG_GLI_CIS: Attagene CIS-FACTORIAL HepG2 Assay for human Zinc Finger Protein GLI1 (AID 2282945). The note with it: HepG2, Attagene cis-factorial reporter mRNA, GLI element; actives raise or lower the signal. Put shortly: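 Transiently transfected HepG2 cells report endogenous transcription factor activity via cis-element-driven reporter units. After 24 h compound exposure, reporter mRNA was measured by RT-PCR with capillary electrophoresis; bidirectional fitting against DMSO baseline.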

Retinoic acid receptor alpha (Homo sapiens), sequence (P10276 whole entry, looked up): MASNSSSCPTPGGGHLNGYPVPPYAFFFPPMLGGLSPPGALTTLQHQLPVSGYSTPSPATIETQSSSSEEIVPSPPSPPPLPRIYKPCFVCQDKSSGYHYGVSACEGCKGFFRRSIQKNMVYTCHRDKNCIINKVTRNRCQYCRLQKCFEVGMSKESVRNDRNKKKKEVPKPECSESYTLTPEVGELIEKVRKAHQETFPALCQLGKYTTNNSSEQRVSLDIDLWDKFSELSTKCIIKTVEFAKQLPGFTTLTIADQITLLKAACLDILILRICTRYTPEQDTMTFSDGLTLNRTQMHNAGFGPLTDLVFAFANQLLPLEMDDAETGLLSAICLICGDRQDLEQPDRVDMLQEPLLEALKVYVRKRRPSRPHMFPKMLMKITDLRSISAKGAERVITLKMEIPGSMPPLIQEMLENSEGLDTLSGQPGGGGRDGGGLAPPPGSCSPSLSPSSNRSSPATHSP
Transcription factor E2F1 (Homo sapiens), sequence (Q01094 whole entry, looked up): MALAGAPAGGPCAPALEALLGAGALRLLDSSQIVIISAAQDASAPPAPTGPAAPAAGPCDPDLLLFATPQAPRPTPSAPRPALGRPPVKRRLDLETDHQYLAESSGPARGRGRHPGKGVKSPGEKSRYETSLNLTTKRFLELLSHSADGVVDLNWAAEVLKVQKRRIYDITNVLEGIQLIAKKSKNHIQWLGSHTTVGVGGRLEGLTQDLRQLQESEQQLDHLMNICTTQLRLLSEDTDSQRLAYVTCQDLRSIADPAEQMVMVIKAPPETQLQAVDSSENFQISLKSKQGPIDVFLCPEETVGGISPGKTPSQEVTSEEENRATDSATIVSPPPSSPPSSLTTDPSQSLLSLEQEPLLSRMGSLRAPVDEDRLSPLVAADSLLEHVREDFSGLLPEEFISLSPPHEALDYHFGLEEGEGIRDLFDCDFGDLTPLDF
CCAAT/enhancer-binding protein beta (Homo sapiens), sequence (P17676 whole entry, looked up): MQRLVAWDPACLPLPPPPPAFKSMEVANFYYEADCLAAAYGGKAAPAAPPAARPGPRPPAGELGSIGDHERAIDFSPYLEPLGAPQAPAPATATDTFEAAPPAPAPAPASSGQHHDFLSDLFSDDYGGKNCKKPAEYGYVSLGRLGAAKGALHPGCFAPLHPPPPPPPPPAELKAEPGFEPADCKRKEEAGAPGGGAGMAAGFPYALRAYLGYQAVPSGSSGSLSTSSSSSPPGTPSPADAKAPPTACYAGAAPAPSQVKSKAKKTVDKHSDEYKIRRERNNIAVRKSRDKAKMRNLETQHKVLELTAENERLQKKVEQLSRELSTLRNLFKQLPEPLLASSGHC

Regarding `ClC(Cl)=C(c1ccc(Cl)cc1)c1ccccc1Cl`, the compound was called inactive in [1], in test [2], in test [7], in [8], in test [10] and in [12]. The compound was classed as inactive in [13], in test [14], in test [17], in [19] and in test [20]. Further, the AC50 in [3] is 36.5 µM (active); in test [4], 27.3 µM (active); in [5], 27.2 µM (active); in test [6] it was 57.5 µM (active); in [9] it was 27 µM (active); in test [11], 63.6 µM (active). In addition, the AC50 was 4.18 µM (active) in test [15], 174 µM (active) in test [16] and 160 µM (active) in [18].

Consider `CC(C)(C)c1ccccc1OP(=O)(Oc1ccccc1)Oc1ccccc1`, for which the call in test [1], in [5], in test [7], in test [8], in test [9] and in [10] was inactive. Further, the outcome in test [11], in [12], in test [13], in [14], in [16] and in [17] was inactive. The call in test [18], in [19] and in test [20] was inactive. Further, the AC50 was 14.8 µM (active) in test [2]; 100 µM (active) in test [3]; 27.1 µM (active) in [4]; 116 µM (active) in [6]; 12.4 µM (active) in test [15].

Take `CCCN(CCC)c1c([N+](=O)[O-])cc(C(C)C)cc1[N+](=O)[O-]`: the result in [1], in test [2], in test [5], in test [7], in test [8] and in test [9] was inactive. For the same compound, the compound was called inactive in test [10], in test [11], in [12], in test [13], in test [14] and in test [15]. Also, the compound was called inactive in [16], in test [17], in test [18], in test [19] and in test [20]. Further, the AC50 in test [3] is 56.2 µM (active); in [4] it was 5.57 µM (active); in test [6], 130 µM (active).

As for `COCCOCCO`, the compound was classed as inactive in test [1], in [2], in test [3], in test [4], in test [5] and in [6]. Besides, the result in test [7], in test [8], in test [9], in [10], in [11] and in test [12] was inactive. Further, the compound was classed as inactive in [13], in test [14], in [15], in [16], in test [17] and in test [18]. Further, the compound was classed as inactive in test [19] and in test [20].
